Results filed as inconclusive are left out. Calls of active or inactive are those of the source. Unless noted, calls follow the shape of the dose curve; as a rule, active = well fitted inhibition curve with a large enough effect; inconclusive = small, poorly fitted or top-dose-only effect; inactive = flat fitted curve, though single readings scatter.

From PubChem BioAssay (NCATS) come the findings set out here.

Assay [1] concerns AA1029. Briefly: qHTS profiling for inhibitors of Plasmodium falciparum proliferation (AID 504749). Also: potency is read from the fitted curve at half-maximal effect; nearly all actives have a fitted effect of over 60% in size. The conditions noted are these: P. falciparum in erythrocytes, SYBR Green DNA, 72 h; series mostly up to 28.7 µM. Put shortly: (§1)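 P. falciparum-infected erythrocytes (0.3% parasitemia, 2.5% hematocrit) incubated with compound 72 h at 37 C, 5% CO2. Parasite DNA detected by SYBR Green after lysis, overnight at room temperature; normalised to 0.29 uM artemisinin and DMSO.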

Assay [2] deals with CP211. The description is as above. As to conditions: P. falciparum in erythrocytes, SYBR Green DNA, 72 h; series mostly up to 28.7 µM. In a few lines:
as §1

Assay [3] relates to CP217. The description is as above. As to conditions: P. falciparum in erythrocytes, SYBR Green DNA, 72 h; series mostly up to 28.7 µM. In a few lines: as §1
Assay [4] concerns CP260. The assay is described as above. The conditions noted are these: P. falciparum in erythrocytes, SYBR Green DNA, 72 h; series mostly up to 28.7 µM. In a few lines: as §1
The test system of assay [5] is CP297. The description is as above. As to conditions: P. falciparum in erythrocytes, SYBR Green DNA, 72 h; series mostly up to 28.7 µM. In a few lines:
as §1

The test system of assay [6] is CP315. The description is as above. The conditions noted are these: P. falciparum in erythrocytes, SYBR Green DNA, 72 h; series mostly up to 28.7 µM. In a few lines:
as §1

In assay [7] the test system is DIV14. The description is as above. As to conditions: P. falciparum in erythrocytes, SYBR Green DNA, 72 h; series mostly up to 28.7 µM. In a few lines:
as §1

For assay [8], the system named is DIV17. The assay is described as above. The conditions noted are these: P. falciparum in erythrocytes, SYBR Green DNA, 72 h; series mostly up to 28.7 µM. Put shortly:
as §1

In assay [9] the test system is ICS. The description is as above. The conditions noted are these: P. falciparum in erythrocytes, SYBR Green DNA, 72 h; series mostly up to 28.7 µM. In a few lines: as §1
The test system of assay [10] is N140. The description is as above. The conditions noted are these: P. falciparum in erythrocytes, SYBR Green DNA, 72 h; series mostly up to 28.7 µM. Put shortly: as §1
The subject of assay [11] is TAB165. The assay is described as above. The conditions noted are these: P. falciparum in erythrocytes, SYBR Green DNA, 72 h; series mostly up to 28.7 µM. Put shortly: as §1
The target in assay [12] is DNA dC->dU-editing enzyme APOBEC-3G (Homo sapiens) (UniProt Q9HC16). Briefly: qHTS for inhibitors of Vif-A3G interactions: Validation (AID 588379). In a few lines:
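HeLa cells stably expressing Vif and A3G-eYFP, 700 cells/well, incubated overnight at 37 deg C, then exposed to compound overnight at 37 deg C. Inhibition of Vif-mediated degradation read as increased yellow fluorescence (Ex 488/Em 500-530) by laser-scanning cytometry.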
(qHTS replaces the single test concentration by a dilution series.)

Assay [13] in a line: qHTS assay to identify small molecules that stimulate interleukin-8 (IL-8) secretion (AID 651758; active = well fitted activation curve with a large enough effect in the signal ratio; the % refers to the signal ratio). In a few lines: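 THP-1 cells (2000/well) exposed to compound 16 h at 37 C; secreted IL-8 then detected by HTRF with cryptate- and XL665-labelled anti-IL-8 antibody pair after 1-3 h at room temperature.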

Sequence of DNA dC->dU-editing enzyme APOBEC-3G (Homo sapiens) (Q9HC16 whole entry, looked up): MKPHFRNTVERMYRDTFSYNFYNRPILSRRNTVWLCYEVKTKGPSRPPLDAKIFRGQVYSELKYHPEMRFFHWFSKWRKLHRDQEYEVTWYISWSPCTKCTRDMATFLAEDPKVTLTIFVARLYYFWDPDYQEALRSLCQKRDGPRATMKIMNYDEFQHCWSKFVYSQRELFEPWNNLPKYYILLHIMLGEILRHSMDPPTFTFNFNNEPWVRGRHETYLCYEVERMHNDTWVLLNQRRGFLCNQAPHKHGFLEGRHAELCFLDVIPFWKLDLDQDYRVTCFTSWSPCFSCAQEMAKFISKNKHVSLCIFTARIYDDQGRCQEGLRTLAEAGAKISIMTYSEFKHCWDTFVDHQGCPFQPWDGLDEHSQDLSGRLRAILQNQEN

Consider `C=C[C@@H]1CN2CC[C@H]1C[C@H]2[C@H](O)c1ccnc2ccccc12`, for which the Potency in assay [1] is 891 nM (active); in [2], 953 nM (active); in assay [3], 1260 nM (active); in assay [4], 794 nM (active); in [5] it was 757 nM (active); in assay [6], 1200 nM (active). Further, the Potency in assay [7] was 426 nM (active); in assay [8] it was 379 nM (active); in [9], 224 nM (active); in assay [10] it was 794 nM (active); in assay [11], 355 nM (active).
Turning to `CC(=O)c1c(O)c(C)c(O)c(Cc2c(O)c3c(c(C(=O)/C=C\c4ccccc4)c2O)OC(C)(C)C=C3)c1O`, the compound was classed as inactive in assay [12].
Turning to `O=[N+]([O-])c1cc(Cl)c(Cl)cc1Cl`, the Potency entry in [13] is “inactive”.
